Laboratory results as given in PubChem BioAssay AID687042 (Broad Institute, 2013).
Calls of active or inactive are those of the source.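 Rule for the calls: active = absorbance drop of 50% or more relative to neutral controls, with potency under twice the top valid dose; inactive = the rest, including effects in the opposite direction.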

Target: Protein disulfide-isomerase A6 (Homo sapiens) (UniProt Q15084)
Experiment: ERp5 reductase inhibition, dose response, selectivity assay for PDI inhibitor project, biochemical, insulin aggregation, absorbance, dry powder, set 2 (AID 687042)
Details: ERp5 insulin reduction aggregation, absorbance 650 nm; series mostly up to 35 µM; activity, negative = inhibition: at the top concentration

Chain of Protein disulfide-isomerase A6 (Homo sapiens) (Q15084 whole entry, looked up): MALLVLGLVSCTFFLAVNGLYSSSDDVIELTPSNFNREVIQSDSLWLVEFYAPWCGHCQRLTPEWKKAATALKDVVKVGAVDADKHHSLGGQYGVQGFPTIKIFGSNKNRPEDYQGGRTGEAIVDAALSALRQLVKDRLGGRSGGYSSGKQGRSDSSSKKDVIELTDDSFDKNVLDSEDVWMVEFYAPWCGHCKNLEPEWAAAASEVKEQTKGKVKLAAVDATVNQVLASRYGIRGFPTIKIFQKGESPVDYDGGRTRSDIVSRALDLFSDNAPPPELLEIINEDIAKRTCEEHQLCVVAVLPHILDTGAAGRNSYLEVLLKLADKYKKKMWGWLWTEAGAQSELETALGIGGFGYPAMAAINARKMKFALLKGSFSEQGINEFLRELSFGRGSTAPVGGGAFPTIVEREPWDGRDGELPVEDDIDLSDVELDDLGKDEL

activity, negative = inhibition, inactive:
CCN(C)C(=O)C1(CCOc2ccccc2)CCN(Cc2ccc(O)c(Cl)c2)CC1 4.18%
O=C(N1CCCC1)C1(CCOc2ccccc2)CCN(Cc2ccc(O)c(Cl)c2)CC1 0.652%
CCOC(=O)C1(CCOC)CCN(Cc2ccc(O)c(Cl)c2)CC1 -4.25%
CCOC(=O)C1CCN(C(=O)OC(C)(C)C)CC1 0.268%
CCOC(=O)c1c(CN2CCN(CCO)CC2)n(-c2ccccc2)c2cc(Br)c(O)cc12 30.7%
CCOC(=O)C1(CCOc2ccccc2)CCN(Cc2ccc3[nH]c(=O)oc3c2)CC1 2.69%
O=C(NC1CCCC1)C1(CCOc2ccccc2)CCN(Cc2ccc(O)c(Cl)c2)CC1 2.7%
CCOC(=O)C1(CCOc2ccccc2)CCN(C(=O)OC(C)(C)C)CC1 -7%
CCOC(=O)C1(CCOc2ccccc2)CCN(C(=O)c2ccc(O)c(Cl)c2)CC1 7.26%
CCOC(=O)C1(Cc2cccc(OC)c2)CCN(Cc2ccc(O)c(Cl)c2)CC1 5.81%
C=CCOc1ccc(CN2CCC(CCOc3ccccc3)(C(=O)NCC)CC2)cc1Cl -0.683%
C=CCOc1ccc(CN2CCC(CCOc3ccccc3)(C(=O)OCC)CC2)cc1Cl 2.71%
CC(C)OC(=O)C1(CCOc2ccccc2)CCN(Cc2ccc(O)c(Cl)c2)CC1 2.23%
C=CCOc1ccc(CN2CCC(CCOc3ccccc3)(C(=O)N3CCCC3)CC2)cc1Cl 12.4%
CCOC(=O)C1(CCOc2ccccc2)CCN(Cc2ccc(OC)c(Cl)c2)CC1 -4.15%
C=CCOc1ccc(CN2CCC(CCOc3ccccc3)(C(=O)N(C)CC)CC2)cc1Cl 9.33%
C/C1=C\[C@@H](O)C(C)(C)CCCC2(C)OC2C[C@@H]1OC(=O)c1ccc(O)cc1 (some centres undefined) 3.86%
CCOC(=O)C1(CCOC)CCCN(Cc2ccc(Cl)cc2)C1 (centres undefined) -6.3%
O=C(Nc1ccccc1)C1(CCOc2ccccc2)CCN(Cc2ccc(O)c(Cl)c2)CC1 -7.01%
CCOC(=O)C1(CCOc2ccccc2)CCN(Cc2ccc(OC)cc2)CC1 -4.92%
CCOC(=O)C1(CCOc2ccccc2)CCN(Cc2ccc(O)cc2)CC1 -6.52%
CCNC(=O)C1(CCOc2ccccc2)CCN(Cc2ccc(O)c(Cl)c2)CC1 -0.667%
C/C1=C\C[C@H](OC(=O)c2ccc(O)cc2)/C(C)=C/[C@@H](O)C(C)(C)CCC1 14.5%
C=CCOc1ccc(CN2CCC(CCOc3ccccc3)(C(=O)O)CC2)cc1Cl 5.75%
CCOC(=O)C1(Cc2ccccc2)CCN(Cc2ccc(O)c(Cl)c2)CC1 -8.26%
CCOC(=O)C1(CCOc2ccccc2)CCN(Cc2cccc(Cl)c2)CC1 6.28%
C=CCOc1ccc(CN2CCC(CCOc3ccccc3)(C(=O)NC3CCCC3)CC2)cc1Cl 6.26%
CC(C)(C)OC(=O)C1(CCOc2ccccc2)CCN(Cc2ccc(O)c(Cl)c2)CC1 7.04%

outcome, inactive:
CCOC(=O)C1(CCOc2ccccc2)CCN(Cc2ccc(O)c(Cl)c2)CC1
